# Laboratory results taken from PubChem BioAssay (NCI).
# The panel holds about 83,000 compounds, 20% with a hit somewhere; the sample as a whole holds those more often.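 Compound tested at a single concentration for 48 hours in 96-well plates; a percent growth value below 10 was scored as active.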 Values without a mark were called inactive. Active and inactive are the calls of the source.
# System: PC-3 prostate
# Assay: NCI-60 one-dose screen, 48 h (100 = growth as untreated, 0 = no growth, -100 = all killed)
# Conditions: 10 µM unless noted
row,SMILES,growth
1,O=C(Nc1ccc(CN2CCOCC2)c(C(F)(F)F)c1)c1nc2ccc3[nH]ncc3c2c2c1CCCC2,66.2%
2,CC(C)[C@H]1CCC2=C3CC[C@]45OC(=O)[C@@]6(CCC(C)(C)C[C@H]64)CC[C@@]5(C)[C@]3(C)CC[C@@]21C,39.3% [100 µM]
3,Cc1ccc2c(c1)/C(=N\N=C/c1cn(C(C)C)c3ccccc13)C(=O)N2,34.7%
4,COc1ccc(C(=O)c2nccc3cc(OC)c(OC)cc23)cc1OC,95.9%
5,Nc1cc(C(=O)O)[nH]c(=S)n1,99.8%
6,CC1(C)CC[C@]2(C(=O)O)CC[C@]3(C)C(=CC[C@@H]4[C@@]5(C)C/C(=C/c6cccnc6)[C@H](O)C(C)(C)[C@@H]5CC[C@]43C)[C@@H]2C1,4.87% [100 µM] (active)
7,ClC1=C(Cl)C(Cl)=C(Cl)C1=Cc1ccccc1,-10.3% (active)
8,CCCCC(CCCCCC(CCCC)C1NC(C)Cc2cc(OC)c(OC)cc21)C1NC(C)Cc2cc(OC)c(OC)cc21 (stereo not drawn),-60.8% (active)
9,COc1ccccc1S(=O)Nc1ccccc1 (stereo not drawn),87.2%
10,Cc1cnc(N)nc1OCC(C)(C)CNC(=O)c1cccc(-c2ccc(S(=O)(=O)Nc3ccc4c(c3)N(C(=O)C3CC3)CCC4)cc2)c1,51.8%
11,C=C(C)[C@@H]1CC[C@]2(COC(=O)c3ccccc3C(=O)O)CC[C@]3(C)[C@H](CC[C@@H]4[C@@]5(C)CC[C@H](OC(=O)c6ccccc6C(=O)O)C(C)(C)[C@@H]5CC[C@]43C)[C@@H]12,16.2% [100 µM]
12,Cc1cc(N2CCCCCC2)nc(N2CCN(CC(=O)Nc3ccc4c(ccn4Cc4ccccc4)c3)CC2)n1,29%
13,CC1(C)C(=O)/C(=C\c2cccnc2)C[C@]2(C)[C@H]3CC[C@@H]4[C@H]5[C@H](C(=O)/C=C/c6cccnc6)CC[C@]5(C(=O)O)CC[C@@]4(C)[C@]3(C)CC[C@@H]12,-38.4% [100 µM] (active)
14,CCN(CC)CCSC(=O)C(O)(c1ccccc1)C1CCCC1 (stereo not drawn),96.9%
15,O=C(NNc1ccc(-c2ccccc2)nn1)c1ccccc1,102%
16,Cc1cc2c(C(C)C)c(O)c(O)c(C=NCc3ccoc3)c2c(O)c1-c1c(C)cc2c(C(C)C)c(O)c(O)c(C=NCc3ccco3)c2c1O,29.7%
17,c1ccc(-c2nnc(-c3c[nH]c4ncccc34)s2)cc1,81.6%
18,Cc1ccc(-c2cc(-c3ccc(C)cc3)nc(NCCNc3ccnc4cc(Cl)ccc34)n2)cc1,-22.8% (active)
19,Cn1cc(-c2noc(C(=O)c3cn(C)c4ncccc34)n2)c2ccccc21,87%

row,SMILES,growth
1,Cc1cc(NN=C(c2ccc(O)cc2)c2ccc(O)cc2)c([N+](=O)[O-])cc1[N+](=O)[O-],38.4%
2,O=C(C[n+]1ccn(CC(OCc2ccc(Cl)cc2Cl)c2ccc(Cl)cc2Cl)c1)c1ccc(F)cc1 (stereo not drawn),-88.5% (active)
3,COc1cc(-c2nc(SCCC(C)C)nc(Nc3ccc(S(N)(=O)=O)cc3)c2C#N)cc(OC)c1OC,9.42% (active)
4,CC(C)=CCC[C@](C)(O)[C@H]1CC[C@]2(C)[C@@H]1CC[C@@H]1[C@@]3(C)CC[C@H](OC(=O)CCC(=O)O)C(C)(C)[C@@H]3CC[C@]12C,27.4% [100 µM]
5,C=C(C)[C@@H]1CC[C@]2(C)[C@H](CC[C@@H]3[C@@H]([C@@](C)(O)CCC=C(C)C)CC[C@]32C)[C@@]1(C)CCC(=O)O,5.99% [100 µM] (active)
6,O=C(CCN1CCCCC1)c1ccc2ccccc2c1,97.6%
7,O=C(N/N=C/c1c(Cl)cccc1Cl)c1cccc(Nc2ccnc(C(F)(F)F)c2)c1,77%
8,CCc1ccc(C2=C/C(=C/c3ccccc3)C(=O)N2CCc2ccc(S(N)(=O)=O)cc2)cc1,99.9%
9,COc1cc2c(cc1OCCCCCOc1ccc(-n3c(C)nc4ccccc4c3=O)cc1)N=C[C@@H]1CCCN1C2=O,4.39% (active)
10,CCN(CCO)CCC(=O)c1ccc([N+](=O)[O-])cc1,103%
11,COc1c(B(O)O)cccc1-c1nc2ccc3[nH]ncc3c2c2c1CCC2,60.2%
12,Cc1ccc(-c2cc(O)c(-c3ccc(C)cc3C)cc2O)c(C)c1,52.1%
13,C=C(C)[C@@H]1CC[C@]2(c3ncc(C)o3)CC[C@]3(C)[C@H](CC[C@@H]4[C@@](C)(CCC#N)[C@H](C(=C)C)CC[C@]43C)[C@@H]12,-64.1% [100 µM] (active)
14,Nc1nc(Nc2ccccc2)c2ncn(Cc3ccc4c(c3)OCO4)c2n1,58.4%
15,CC(=O)OC[C@]12CC[C@@H](C(=O)CBr)[C@@H]1[C@H]1CC[C@@H]3[C@@]4(C)CCCNC(C)(C)[C@@H]4CC[C@@]3(C)[C@]1(C)CC2,-76.6% [100 µM] (active)
16,C[C@@H]1C[C@H]2C(=O)O[C@@H](C)[C@H](NC(=O)[C@H](Cc3cc(F)cc(F)c3)NC(=O)Nc3ccc(Cl)cc3F)C(=O)N3C[C@H](O)C[C@H]3C(=O)N3CCN(C)C[C@H]3C(=O)N[C@@H](C)C(=O)N2C1,18.1%
17,COC(=O)C(=Cc1ccccc1[N+](=O)[O-])C(=O)OC,40.4%
18,CC1Cc2c(Cl)ncnc2N(C)c2ccc(Cl)cc21 (stereo not drawn),13.9%
19,CC1(C(=O)O)CCC(N)(C(=O)O)C1(C)C (stereo not drawn),88.8%
